Laboratory results: the supplement of paper PMC8728848
Only a selection was taken, and the strongest signals are over-represented in it overall.

Legend:
Assay in all cases: glycan array binding signal (z-score within array); higher = stronger binding
Conditions in all cases: glycan notation: IUPAC condensed, linker removed
[1] = target: Neu5Ac(a2-3)Gal(b1-3)[Neu5Ac(a2-6)]GalNAc
Method in brief: (§1)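 The binding signal is a Z-score computed within each array and averaged over linkers. Arrays of the same protein sequence at different concentrations or buffers were also averaged together. Data originate from 3228 arrays in the Consortium for Functional Glycomics database, kept only where the protein sequence was available.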

Neu5Ac(a2-3)Gal(b1-4)Glc = target: Neu5Ac(a2-3)Gal(b1-4)Glc
Method in brief: as §1

[2] = target: Neu5Ac(a2-3)Gal(b1-4)GlcNAc(b1-2)Man
Method in brief: as §1

[3] = target: Neu5Ac(a2-3)Gal(b1-4)GlcNAc(b1-3)Gal(b1-4)GlcNAc(b1-3)[Neu5Ac(a2-3)Gal(b1-4)GlcNAc(b1-3)Gal(b1-4)GlcNAc(b1-6)]GalNAc
Method in brief: as §1

[4] = target: Neu5Ac(a2-3)Gal(b1-4)GlcNAc(b1-3)GalNAc
Method in brief: as §1

[5] = target: Neu5Ac(a2-3)Gal(b1-4)[Fuc(a1-3)]GlcNAc(b1-6)[Gal(b1-3)]GalNAc
Method in brief: as §1

[6] = target: Neu5Ac(a2-6)Gal(b1-4)GlcNAc
Method in brief: as §1

[7] = target: Neu5Ac(a2-6)Gal(b1-4)GlcNAc(b1-3)GalNAc
Method in brief: as §1

[8] = target: Neu5Ac(a2-6)GalNAc(b1-4)GlcNAc
Method in brief: as §1

[9] = target: Neu5Ac(a2-6)GlcNAc(b1-4)GlcNAc(b1-4)GlcNAc
Method in brief: as §1

B1: BC2LB (Burholderia cenocepacia), B4EH85_BURCJ (protein)
chain: MGSSHHHHHHSSGENLYFQGHMSQPFTHDDLYALLQLAGNDATAVQANGDQAVLDRMRQFMTAQLVEKLPQYDVFVDIATIPYSFDVGSWQNKVKTDAAGEVVACTVTWAGAPGVLPGAAAKFGVGAVVNYFSKATPH
glycan array binding signal (z-score) [1]: 2.87 | glycan array binding signal (z-score) (Neu5Ac(a2-3)Gal(b1-4)Glc): 5.24 | glycan array binding signal (z-score) [2]: 2.39 | glycan array binding signal (z-score) [3]: -0.203 | glycan array binding signal (z-score) [4]: -0.104 | glycan array binding signal (z-score) [5]: -0.247 | glycan array binding signal (z-score) [6]: -0.206 | glycan array binding signal (z-score) [7]: 10.1 | glycan array binding signal (z-score) [8]: -0.418 | glycan array binding signal (z-score) [9]: -0.338
